KCNQ2 pot: potentiators of rat KCNQ2 potassium channel; Potassium voltage-gated channel subfamily KQT member 2 (Rattus norvegicus), O88943; CHO-K1 KCNQ2, FluxOR thallium flux fluorescence; active compounds read high; B-score at 10 µM; actives 0.54% (n = 310,000);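 active = fluorescence ratio B-score at least 3 SD of library B-scores, with initial fluorescence B-score within 3 of them, cut at about 5.3 in these data; same plate scores as AID 2156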;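 note: B-score of peak minus minimum over baseline fluorescence ratio after K+ and Tl+ stimulus; positive B-score means potentiation of KCNQ2 with more thallium influx and brighter signal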
Target sequence (O88943 whole entry, looked up): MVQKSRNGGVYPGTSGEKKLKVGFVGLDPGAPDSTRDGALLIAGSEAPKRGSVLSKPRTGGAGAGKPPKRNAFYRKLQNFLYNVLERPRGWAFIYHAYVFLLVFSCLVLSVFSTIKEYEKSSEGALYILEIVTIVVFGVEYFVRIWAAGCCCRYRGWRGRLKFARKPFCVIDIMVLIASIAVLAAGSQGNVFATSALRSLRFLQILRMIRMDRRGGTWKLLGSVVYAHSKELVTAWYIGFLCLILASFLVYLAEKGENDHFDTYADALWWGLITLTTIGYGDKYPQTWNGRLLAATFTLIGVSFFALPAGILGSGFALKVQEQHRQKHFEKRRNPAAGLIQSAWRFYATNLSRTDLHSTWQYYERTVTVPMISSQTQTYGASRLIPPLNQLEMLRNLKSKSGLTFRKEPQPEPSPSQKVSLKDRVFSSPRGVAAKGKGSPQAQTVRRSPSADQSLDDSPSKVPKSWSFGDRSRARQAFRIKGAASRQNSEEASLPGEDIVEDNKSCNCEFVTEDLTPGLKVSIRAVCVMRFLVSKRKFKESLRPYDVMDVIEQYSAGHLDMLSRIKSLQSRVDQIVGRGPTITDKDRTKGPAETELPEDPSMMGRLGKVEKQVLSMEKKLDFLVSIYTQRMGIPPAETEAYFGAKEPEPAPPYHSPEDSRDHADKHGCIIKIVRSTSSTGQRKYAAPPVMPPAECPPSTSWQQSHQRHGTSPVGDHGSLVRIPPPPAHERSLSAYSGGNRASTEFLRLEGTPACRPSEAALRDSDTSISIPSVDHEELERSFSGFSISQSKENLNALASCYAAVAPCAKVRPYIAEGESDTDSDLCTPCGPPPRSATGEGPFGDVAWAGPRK
KCNQ2 block: rat KCNQ2 potassium channel inhibitors, primary screen, cell-based, CHO-K1, FluxOR thallium flux, B-score | 20 min; active compounds read low | AID 2156, 2009 | actives 1.1% (n = 310,000) | B-score at 10 µM | Potassium voltage-gated channel subfamily KQT member 2 (Rattus norvegicus), O88943;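 active = fluorescence ratio B-score at most minus 3 library SDs, with starting brightness B-score within 2 library SDs, cut at about -5.5 in these data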
Kir21 confirm: mouse Kir2.1 channel blockers, retest, confirmation, cell-based, FluxOR thallium flux, duplicate; AID 2032, 2009; Tl flux remaining, % of negative control (active compounds read low), % at 10 µM; Kir2.1-expressing cells, FluxOR thallium flux fluorescence; active compounds read low; shares compounds with KCNQ2 pot; actives 41% (n = 2,300);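 active = Primary-screen hit whose thallium flux fell at least 3 control SD below untreated wells in both duplicates, with normal baseline fluorescence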
HEK293 Tl flux: alters thallium flux in parental HEK293 cells, Kir2.1 counter-screen; FluxOR thallium flux fluorescence; 0% = unstimulated blank wells; FluxOR signal as % of negative control (100 = no effect), % at 10 µM; actives 19% (n = 2,300); shares compounds with KCNQ2 pot;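 active = dye signal at least 3 control SD above or below untreated wells in both duplicates, raw fluorescence within 3, either direction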;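 note: percent is based on the flux ratio of peak minus minimum fluorescence over baseline F0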
CHO-K1 ctr: nonspecific thallium flux increase in parental CHO-K1, confirmation, counter-screen for KCNQ2 potentiator project, cell-based, FluxOR thallium flux, duplicate | shares compounds with KCNQ2 pot | parental CHO-K1 cells, FluxOR thallium flux fluorescence; zero = vehicle mean+3SD, 100% = vehicle-minus-blank window | activity increase over 3SD of controls, % at 10 µM | AID 2282, 2010 | actives 43% (n = 1,200);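 active = signal rise of at least 3 SD above the untreated control mean, in both duplicate wells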;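 note: counter screen of KCNQ2 potentiator hits so any rise reflects channel-independent effects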
KCNQ1 sel pot: human KCNQ1 channel potentiation off-target, confirmation, selectivity assay for KCNQ2 potentiator project, cell-based, CHO, FluxOR thallium flux | shares compounds with KCNQ2 pot | CHO KCNQ1 stable, FluxOR thallium flux fluorescence; beyond 3SD, as % of vehicle-control signal | activation over 3SD threshold, % at 10 µM | actives 28% (n = 1,200);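 active = fluorescence ratio rise of at least 3 SD of vehicle wells above their mean, in both replicate wells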
KCNQ2 pot conf: rat KCNQ2 channel potentiators, confirmation, cell-based, CHO, FluxOR thallium flux, duplicate | shares compounds with KCNQ2 pot | CHO-KCNQ2 cells, FluxOR thallium flux fluorescence | potentiation, less the hit threshold, % at 10 µM | actives 68% (n = 1,200) | AID 2287, 2010;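 active = fluorescence ratio rising 3 SD or more over the vehicle control mean in both replicates, plus primary screen hit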;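 note: peak minus minimum thallium fluorescence divided by baseline after K/Tl stimulus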
Kir21 spec: mouse Kir2.1 channel activation off-target, confirmation, selectivity assay for KCNQ2 potentiator project, cell-based, HEK293, FluxOR thallium flux; HEK293 Kir2.1, FluxOR thallium flux fluorescence; AID 2345, 2010; actives 2% (n = 1,200); shares compounds with KCNQ2 pot; activity over 3SD threshold, % at 10 µM;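 active = fluorescence ratio rise of at least 3 SD above the vehicle-control mean, seen in both replicates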
KCNQ2 W236L MoA: potentiators of retigabine-insensitive KCNQ2 W236L, mechanism study for KCNQ2 potentiator project, cell-based, rat KCNQ2 W236L, CHO, automated patch clamp. AID 2558, 2010. automated patch clamp current. current increase over 3SD of negative controls (%), active compounds read high, % at 25 µM. actives 10% (n = 940). shares compounds with KCNQ2 pot;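 active = current increase at least 3 SD of the untreated controls above them in both duplicate recordings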
Hits are given with their value; n = inactive; x = no result given; ! = not active in a repeat. Compounds with a hit are over-represented: about 1.6% of the library has one in this group of screens.

SMILES	KCNQ2 pot	KCNQ2 block	Kir21 confirm	HEK293 Tl flux	CHO-K1 ctr	KCNQ1 sel pot	KCNQ2 pot conf	Kir21 spec	others
Cc1cc(NC(=O)c2cncc(Br)c2)ccc1NC(=O)c1cc2ccccc2o1	n	n	x	x	x	x	x	x
O=C(COc1ccc(Cl)cc1)NNC(=O)C(=O)NC1CCCCC1	n	n	x	x	x	x	x	x
CCN(CC(=O)NC(=O)NC1CCCCC1)Cc1nc2ccccc2c(=O)[nH]1	10	n	n	n	63	17	34	n	KCNQ2 W236L MoA=n
COc1cc(CNCCc2ccc(F)cc2)ccc1OCc1ccc(Cl)nc1	x	n	32%	n	x	x	x	x
COc1cc(C(=O)NCc2nnc(SCC(=O)NCc3ccco3)o2)cc(OC)c1OC	n	n	x	x	x	x	x	x
CSc1cc(-c2ccco2)oc1C(=O)c1ccco1	n	n	x	x	x	x	x	x
CCOC(=O)c1c(C)[nH]c(C)c1S(=O)(=O)N1CCN(C(=O)c2ccco2)CC1	x	n	x	x	x	x	x	x
CCCC(=O)OCCNc1cc(Sc2nccn2C)c2nonc2c1[N+](=O)[O-]	x	n	70%	n	x	x	x	x
CCN(CCCNC(=O)COc1cc(=O)n(C)c2ccccc12)c1cccc(C)c1	x	n	60.0%	n	x	x	x	x
CC1(C)CC(=O)C(C(C2=C(O)CC(C)(C)CC2=O)c2cccnc2)C(=O)C1 (stereo not drawn)	n	n	x	x	x	x	x	x
CCOc1cc(CNCC(C)C)cc(Cl)c1OCc1ccccc1	x	n	20%	n	x	x	x	x
Oc1c(Cl)cc(Cl)cc1C=Nc1ccc(Br)cc1	7.1	n	n	n	n	31	16	n	KCNQ2 W236L MoA=n
O=C(Nc1ccccc1N1CCCC1)C1CCN(S(=O)(=O)c2cccc(C(F)(F)F)c2)CC1	x	n	x	x	x	x	x	x
COc1cc(OC)c(OC)cc1CNc1cc(C)ccc1OC	x	n	54%	n	x	x	x	x
S=c1[nH]nc(COc2ccccc2)n1/N=C/c1ccc(Cl)c(Cl)c1	x	n	x	x	x	x	x	x
COc1cccc(OCC(O)CN(CCO)Cc2ccccc2)c1 (stereo not drawn)	x	n	x	x	x	x	x	x
O=C(NC(=S)N1CCc2ccccc21)c1ccccc1Cl	8.86	n	n	n	13.6	n	62.2	n	KCNQ2 W236L MoA=n
O=C(c1ccncc1)N1N=C(C2CC2)CC1(O)C(F)(F)F (stereo not drawn)	6.5	n	n	n	56	n	n	n
Cc1ccc(CS(=O)(=O)c2ncc(Cl)c(C(=O)Nc3ccc(OC(F)F)cc3)n2)cc1	n	n	x	x	x	x	x	x
COc1ccc(/C=C(\NC(=O)c2ccc(OC)cc2)C(=O)N2CCCCC2)cc1	x	n	x	x	x	x	x	x
COC(=O)N/N=C/c1cc(Br)ccc1O	x	n	x	x	x	x	x	x
Cc1ccccc1NC(=O)C(=O)NNC(=O)COc1ccc2ccccc2c1	7	n	n	248%	n	n	20	n	KCNQ2 W236L MoA=n
CC(OC(=O)CSc1ccc(F)cc1)C(=O)NC1(C#N)CCCCC1 (stereo not drawn)	n	n	x	x	x	x	x	x
COc1cc(C)c(C(=O)Oc2cc(C)c(C(=O)O)c(O)c2)c(O)c1	7	n	n	n	45	n	14	n	KCNQ2 W236L MoA=21%
O=C(Nc1ncc([N+](=O)[O-])s1)c1cccs1	7.7!	n	n	n	3.5	n	n	n
SMILES	KCNQ2 pot	KCNQ2 block	Kir21 confirm	HEK293 Tl flux	CHO-K1 ctr	KCNQ1 sel pot	KCNQ2 pot conf	Kir21 spec	others
CCN(CC)CCCN(C(=O)c1ccco1)c1nc(-c2ccc(Cl)cc2)cs1	x	n	51%	n	x	x	x	x
O=C(CCN1CCCC1)c1cccs1	x	n	x	x	x	x	x	x
COc1cc(C)c(S(=O)(=O)NOCc2ccccc2)c(C)c1C	x	n	n	n	x	x	x	x
C=CCn1c(COc2ccccc2)nnc1SCc1ccc(C#N)cc1	x	n	45%	69%	x	x	x	x
CN(CC(=O)Nc1ccccc1C(F)(F)F)C(=O)c1cc([N+](=O)[O-])ccc1N1CCOCC1	n	n	x	x	x	x	x	x
O=C(c1cn(-c2ccccc2)nc1-c1ccccc1)n1nnc2ccccc21	x	n	x	x	x	x	x	x
Cc1c(C(=O)Nc2cccnc2)oc2ccc(Br)cc12	n	n	x	x	x	x	x	x
COC(=O)c1ccc2c(=O)n(-c3ccc(OC)cc3)c(=S)[nH]c2c1	x	n	x	x	x	x	x	x
CCC(C)(C)NC(=O)CN(C(=O)CCC(=O)Nc1nccs1)c1ccc2c(c1)OCCO2	n	n	x	x	x	x	x	x
COC(=O)C1=C(C)N(Cc2ccccc2)C(=NCC(C)C)N[C@H]1c1ccccc1	x	n	n	n	x	x	x	x
COc1ccc([N+](=O)[O-])c(OC)c1C(=O)NC(=O)Nc1c(F)c(F)c(F)c(F)c1F	x	n	x	x	x	x	x	x
C/C(=N\OCC(=O)Nc1cc(C)cc(C)c1)c1ccc2c(c1)OCCO2	x	n	x	x	x	x	x	x
CCCc1nnc(SCC(=O)O)n1CC	n	n	x	x	x	x	x	x
O=C(OC(C(=O)Nc1ccc(Cl)cc1C(F)(F)F)c1ccccc1)C1=COCCO1 (stereo not drawn)	x	n	x	x	x	x	x	x
Cc1cc(C)c(C)c(S(=O)(=O)N2CCC(C(=O)Nc3ccc(S(=O)(=O)N4CCOCC4)cc3)CC2)c1C	n	n	x	x	x	x	x	x
COCCn1nnnc1C(c1cc2cc(OC)ccc2[nH]c1=O)N1CCC(Cc2ccccc2)CC1 (stereo not drawn)	n	n	x	x	x	x	x	x
Cc1ccc(C(CCNC(C)c2cccs2)c2ccco2)cc1 (stereo not drawn)	x	n	35.5%	n	x	x	x	x
Cc1ccc(NC(=O)c2ccc(OC(=O)c3ccco3)cc2)cc1	x	n	x	x	x	x	x	x
CCOCc1cn(CC(=O)c2ccc([N+](=O)[O-])cc2)c(C)nc1=N	x	n	n	n	x	x	x	x
CN(NS(=O)(=O)c1ccc(F)cc1)c1ncc(C(F)(F)F)cc1Cl	n	n	x	x	x	x	x	x
Cc1ccc2nc(C)cc(C(=O)Nc3nccs3)c2c1	x	n	x	x	x	x	x	x
CC(C)(C)c1ccc(OCC(=O)NCC(c2cccs2)N2CCOCC2)cc1 (stereo not drawn)	n	n	x	x	x	x	x	x
COc1ccccc1C1CC(c2cccs2)=Nc2ccccc2S1 (stereo not drawn)	x	n	x	x	x	x	x	x
